Screens from PubChem BioAssay.
HCMV inh: human cytomegalovirus inhibition; HFF cells, HCMV-luciferase reporter, 72 h; stronger effect = lower value; activity change, negative = inhibition, % at 57.5 µM; 410,000 tested, 4.5% active; AID 1259415; in the data active = activity change below about -60%; inconclusive = no clear call, values can overlap the other calls; inactive = above about -39%
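Two-dose cell screen: HFF monolayers treated with compounds and infected with luciferase-expressing HCMV at 1 PFU/cell, 72 h at 37C, then lysed for luciferase measurement.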
FMDV inh: foot and mouth disease virus antiviral activity; 410,000 tested, 1.2% active; FMDV antiviral cell-based qHTS; Potency, µM (titrated, usually from 57.9 µM), for the others: at the highest dose activity change, negative = inhibition, most hits filed as inhibitors; AID 1159524; calls by dose curve; tested in HEK293T cells; note: read-out not given here; potency is the fitted concentration of half-maximal effect; nearly all actives have a fitted effect of over 45% in size
Vaccinia Venus: inhibitors of vaccinia virus (Venus reporter); Potency, µM (doses to about 36.5 µM), inactives show top-dose activity change, negative = inhibition, usual class: inhibitors; Vaccinia virus Venus reporter expression, fluorescence; 330,000 tested, 0.46% active; calls by dose curve; tested in A549 cells; note: potency is the fitted concentration of half-maximal effect; nearly all actives have a fitted effect of over 30% in size
HCV inhibitor: HCV inhibition; 340,000 tested, 3.4% active; Potency, µM (top dose mostly 41.8 µM), for inactives: at the highest dose activity change, negative = inhibition, most hits filed as inhibitors; Huh7.5.1 HCVcc-Cre infection, luciferase reporter, 44 h; note: potency is the fitted concentration of half-maximal effect
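Compounds are dispensed onto cells plated 4 h earlier at 1,000 per well, with HCVcc-Cre virus (about 0.5 moi) added next. Following 44 h of culture, luminescent signal is measured for 15 sec after 15 min with substrate at room temperature.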
Vaccinia mCherry: vaccinia inhibition (mCherry reporter); AID 720579; Vaccinia virus mCherry reporter infection, fluorescence; 310,000 tested, 0.63% active; Potency, µM (doses to about 36.5 µM), inactives show at the highest dose activity change, negative = inhibition, hits mostly inhibitors; calls by dose curve; tested in A549 cells; note: potency is the fitted concentration of half-maximal effect; nearly all actives have a fitted effect of over 35% in size
Sm TGR inh: inhibitors of Schistosoma mansoni thioredoxin glutathione reductase | Q962Y6 | purified TGR, DTNB reduction, TNB absorbance 405 nm | Potency, µM (titrated, usually from 114 µM), without a hit: at the top dose activity change, negative = inhibition, usual class: inhibitors | 360,000 tested, 3% active | AID 485364; note: potency is the fitted concentration of half-maximal effect; nearly all actives have a fitted effect of over 60% in size
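TGR 20 nM + NADPH 100 uM (dispensed conc.), cpd preinc 15 min RT; start with NADPH (500 uM addition) then DTNB (15 mM addition). Kinetic TNB absorbance, 405 nm filter. Four-parameter Hill fit across titration.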
Active calls of the source: *; i = inactive; u = inconclusive; x = no result shown; + = active, no number; ! = a repeat was not active; [ ] = another dose, or the depositor's remark. An excerpt weighted towards active compounds, which were near 9.3% of everything screened. Unless noted, calls come from the whole dose curve; as a rule, active = well fitted curve in the direction sought with a large enough effect; inconclusive = small, poorly fitted or top-dose-only effect, or another doubt; inactive = no such curve, though single readings can be large; an effect the other way counts as inactive or inconclusive. % is set by controls: 0 for no effect and ±100 for the full control effect.

SMILES | HCMV inh | FMDV inh | Vaccinia Venus | HCV inhibitor | Vaccinia mCherry | Sm TGR inh
Cc1cc(Nc2c(C)n(C)n(-c3ccccc3)c2=O)n2c(nc3cc(F)c(F)cc32)c1C#N | x | -9% | x | u | x | 8.9µM*
CC(=O)c1cn(CC(=O)Nc2ccc(C)cc2C)c2ccccc12 | u | u | u | 5.6µM* | x | -9%
CCOc1cc(S(=O)(=O)NCc2ccncc2)ccc1Cl | -84* | -10% | -18% | u | i | 1%
Cc1ccc(NC(=O)COC(=O)c2ccccc2Cl)cc1S(=O)(=O)N(C)C | -36 | 31% | -4% | -21% | -7% | -4%
FC(F)(F)c1ccncc1-c1nnc(C2CCCCC2)o1 | 21 | 7% | -4%[7.34 µM] | 4% | i[7.34 µM] | 4%
COc1cccc(C2=C(C(C)=O)Sc3nnc(C4CCCCC4)n3N2C(C)=O)c1 | -73* | 0% | u | x | u | 0%
OCc1cn(-c2ccccc2)nc1-c1ccco1 | -4 | x | -4% | -11% | -10% | -14%
COC(=O)C1=C(c2cccc(OCc3ccccc3)c2)C[C@@H]2CC[C@H]1N2C(=O)NCc1ccccc1OC | -88* | -7% | u | u | u | 1%
C[C@]12CC[C@H](O)C[C@@H]1CC[C@@H]1[C@@H]2CC[C@]2(C)C(=O)CC[C@@H]12 | 20 | -29% | -12% | 0% | i | 4%
O=C(CCSc1nc(-c2ccco2)cc(C(F)(F)F)n1)NCC1CCCO1 (stereo not drawn) | -34 | 0% | -15% | 10µM* | x | 9%
COCCCNC(=O)Cn1c(=O)n(Cc2ccc(C(=O)NCCc3ccc(OC)c(OC)c3)cc2)c(=O)c2ccccc21 | -15 | -3% | 6% | 35% | i | -5%
Cc1ccc(-c2nn(-c3ccccc3)cc2/C=N/NC(=O)c2ccncc2)o1 | u | 5% | -8% | -20% | i | -68%
CCOc1ccc(C2C3=C(CC(C)(C)CC3=O)N(CCCOC)C3=C2C(=O)CC(C)(C)C3)cc1OC | 2 | -6% | -15% | x | i | x
O=c1cc2c(c(-c3ccccc3)n1Cc1ccccc1)[C@H](CCO)NC2 | 8 | -17% | -3% | -27% | -10% | x
CC(=O)Nc1ccc(Nc2cc(C)nc3c(-c4ccccc4)cnn23)cc1 | -92* | u | u | u | u | 0%
CSc1sc(C(=O)NCC2CC2)cc1S(=O)(=O)C(C)C | -2 | -16% | -9% | -2% | -18% | 1%
O=[N+]([O-])c1cc([As](=O)(O)O)ccc1O | -26 | -23% | -15% | -2% | -13% | 32µM*
OC[C@@H](O)[C@H](O)C(/C=N/Nc1ccccc1)=N\Nc1ccccc1 | 65 | 9% | -28% | u | -20% | 20µM*
O=C(O)c1ccc(NC(=O)C(c2ccccc2)c2ccccc2)cc1 | -6 | -6% | x | -2% | x | 10%
CCN1CCN(c2ccc(NC(=O)CC3OC(=O)c4ccccc43)cc2C)CC1 (stereo not drawn) | 46 | 65% | -18% | x | i | x
COc1ccc(C(=O)NCC(=O)N=Nc2c(O)n(C)c3ccccc23)cc1OC | -61* | -9% | x | -20% | x | 8%
COC(=O)CN1C(=O)C(O)(CC(=O)c2ccc(Br)cc2)c2ccccc21 (stereo not drawn) | -62* | -12% | -10% | 14% | i | -16%
Cc1cc(-c2ccc(C)c(S(=O)(=O)NCc3cccc(Br)c3)c2)on1 | -63*! | 15% | -6% | -24% | i | 3%
CC(C)c1ccc(CCNC(=O)c2ccc([N+](=O)[O-])cc2)cc1 | 0 | -19% | -24% | 11µM* | -28% | -8%
COc1cccc(CN(C)C(=O)c2cccc(S(=O)(=O)N3CCN(c4ccc(F)cc4)CC3)c2)c1OC | -80* | 20µM* | -15% | u | u | 2%
SMILES | HCMV inh | FMDV inh | Vaccinia Venus | HCV inhibitor | Vaccinia mCherry | Sm TGR inh
O=C(/C=C/c1ccco1)Nc1nc(-c2ccccn2)cs1 | 45 | 67% | u | -16% | u | 13µM*
CCOC(=O)c1c(NC(=O)/C=C/C(=O)O)sc(C)c1-c1ccc(Cl)cc1 | -10 | u | x | -12% | x | 0%
O=C(Nc1ccc(Cl)cc1)c1nc[nH]c1C(=O)N1CCc2ccccc2C1 | -13 | -9% | -23% | 6% | -19% | -6%
CS(=O)(=O)c1ccc(C2=C(CNC(=O)c3cccnc3)[C@H]3CC[C@@H](C2)N3Cc2ccccc2)cc1 | 19 | -4% | -6% | x | i | x
CCC(=O)Nc1ccc(C(=O)NNC(=O)C2CCCCC2)cc1 | -15 | 1% | -5% | -1% | -15% | -26%
Cc1ccc2c(=O)cc(C(=O)Nc3sc4c(c3C(=O)NCc3ccco3)CCC4)oc2c1 | -3 | -16% | -5% | x | i | -1%
O=C(NCc1cccs1)c1ccc(CSc2nc3cccnc3n2Cc2ccccc2)cc1 | -11 | -22% | -9% | x | -9% | 2%
CCN1CCCC1CNC(=O)c1cc(NC(C)=O)c(N(C)C)cc1OC (stereo not drawn) | -68* | 20% | x | 8% | x | -25%
CCOC(=O)c1cc(NC(=O)c2ccccc2)c(=O)n2c1oc1ccccc12 | -71* | -11% | 7.9µM* | 7% | 10µM* | 11%
COc1ccc2c(c1)/C(=C\c1cccc(/C=C3/C(=O)Nc4ccc(OC)cc43)n1)C(=O)N2 | -98* | 7.1µM* | -15% | 2.8µM* | -5% | x
C=C1CC2(OC1=O)c1ccccc1CCc1ccccc12 | -97* | 22µM* | 14µM* | u | u | x
CCNc1oc(COc2ccccc2F)nc1C#N | -11 | 73% | -8% | 3% | -7% | 56µM*
Cc1noc(NS(=O)(=O)c2ccc(NC(=O)C(C)C)cc2)c1C | 4 | -14% | -7% | 8% | -8% | 25µM*
CCOc1ccc(NC(=O)COc2ccc(S(=O)(=O)N3CCOCC3)cc2)cc1 | -17 | -35% | 87% | u | 16% | x
COc1cccc(C(=O)N2CCOCC2)c1 | -22 | 6% | -7% | -10% | -3% | -8%
COc1cccc(NC(=O)c2oc3ccccc3c2NC(=O)C(C)(C)C)c1 | u | -21% | -15% | 8.9µM* | -22% | 1%
O=C(Nc1nnc(-c2ccco2)s1)C1CCN(S(=O)(=O)c2ccc(Cl)cc2)CC1 | u | x | -14% | -8% | 2% | 0%
O=C(N/N=C/c1ccc(F)cc1)c1c(O)c2ccccc2[nH]c1=O | -21 | u | 1% | 20% | -10% | -16%
CCc1ccc(-c2nc(CSCC(=O)NC3CC3)c(C)o2)cc1 | -74* | -16% | -19% | u | i | -15%
O=C(Cn1ccc(NC(=O)OCc2ccccc2)nc1=O)NCc1nc2ccccc2[nH]1 | -23 | -11% | -9% | 10% | i | 6%
